Results on 104 molecules are retold here after PubChem BioAssay AID1851 (National Center for Advancing Translational Sciences (NCATS), 2009).

In all, about 16,000 compounds went through this assay and about 2,600 (16%) were called active. Not shown: some 20% with an inconclusive outcome. Calls come from the whole dose curve; as a rule, active = well fitted curve in the direction sought with a large enough effect; inconclusive = small, poorly fitted or top-dose-only effect, or effect the other way; inactive = no such curve, though single readings can be large or run the other way. Not all results are given here. Peptide text beside a SMILES is read from it. * marks the point of attachment. PhAc = O=C(Cc1ccccc1)*; OBn = c1ccc(CO*)cc1
% is set by controls: 0 for no effect and ±100 for the full control effect.

Chain of Cytochrome P450 2D6 (Homo sapiens) (P10635 whole entry, looked up): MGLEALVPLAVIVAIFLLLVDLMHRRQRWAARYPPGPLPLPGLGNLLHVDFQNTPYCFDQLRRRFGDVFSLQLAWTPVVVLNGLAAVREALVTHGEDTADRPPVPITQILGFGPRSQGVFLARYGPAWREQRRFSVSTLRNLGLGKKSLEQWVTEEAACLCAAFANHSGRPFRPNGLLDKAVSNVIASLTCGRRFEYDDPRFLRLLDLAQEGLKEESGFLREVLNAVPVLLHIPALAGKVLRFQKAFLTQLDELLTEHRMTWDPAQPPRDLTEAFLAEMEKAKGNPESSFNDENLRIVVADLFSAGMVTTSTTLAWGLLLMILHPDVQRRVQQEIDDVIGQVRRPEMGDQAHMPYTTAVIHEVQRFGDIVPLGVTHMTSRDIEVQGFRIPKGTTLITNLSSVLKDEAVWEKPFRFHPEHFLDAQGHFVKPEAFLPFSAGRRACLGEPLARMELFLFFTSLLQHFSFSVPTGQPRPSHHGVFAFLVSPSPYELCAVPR

This assay addresses Cytochrome P450 2D6 (Homo sapiens) (UniProt P10635). Description: Cytochrome panel assay with activity outcomes. Conditions: recombinant CYP, pro-luciferin dealkylation, luminescence, p450-cyp2d6; series mostly up to 57.1 µM.
For the molecule `N#CCCn1c(=O)c(CCc2ccccc2)nc2cnc(Oc3ccccc3)nc21`, the AC50 entry is “inactive”.

Consider `CCOC(=O)CSc1cc(=O)n(C)c2cc(Cl)ccc12`, for which the AC50 entry was “inactive”. For the molecule `O=C(Nc1cccc(Cl)c1Cl)c1snnc1-c1ccccc1`, the AC50 was 10 µM (active). Same read-out and setting: the result for `Clc1ccccc1-c1nc(N/N=C/c2cccnc2)c2ccccc2n1` reads “inactive”. The same measure, in the same setting: the result for `COc1cc(CC(=O)O)c(C(C)=O)cc1OC` reads “inactive”; that for `Cc1cc2ncn(/N=C/c3ccc([N+](=O)[O-])o3)c2cc1C`, “inactive”; that for `COC(=O)N1CCC[C@@]2(CCN(c3ccccn3)C2)C1`, 12.6 µM (active). On the same count and under the same terms, the result for `CCN1C(=O)CC(N2CCN(CC(=O)NC(C)C)CC2)C1=O` (centres undefined) reads “inactive”; that for `CN1CCN(c2ncc3nc(-c4ccc(F)cc4)c(=O)n(Cc4cccs4)c3n2)CC1`, “inactive”. Regarding `Cc1c2c(nc3c(C(=O)NC4CCCC4)cnn13)CCCC2`, the AC50 result is “inactive”. For `Cc1nn(C(C)C(=O)Nc2ccc(Cl)cn2)c(C)c1[N+](=O)[O-]` (centres undefined), the AC50 result was “inactive”.

As to `N#Cc1cccc(NC(=O)N2CC[C@@]3(CCCN(C(=O)c4ccncc4)C3)C2)c1`, the AC50 result was “inactive”. The same measure, in the same setting: the same measure for `O=C(CCCn1c(=S)[nH]c2cc3c(cc2c1=O)OCO3)N1CCN(c2ncccn2)CC1`: 5.01 µM (active); for `C#C[C@]1(O)CC[C@H]2[C@H]3CCC4=Cc5oncc5C[C@]4(C)[C@@H]3CC[C@]21C`: “inactive”; for `O=c1cc(-c2ccccc2)[nH]n1-c1ccc([N+](=O)[O-])cc1`: “inactive”. Turning to `Cc1ccc(S(=O)(=O)/C=C\C#N)cc1`, the AC50 was 0.0158 µM (active). Same read-out and setting: the result for `C[C@@H]1CCN=C(N)S1` reads “inactive”. Regarding `CCOC(=O)N/N=C1/C[C@@H](O)[C@@H](O)[C@@H]2[C@@H]3C(=O)N(C(C)(C)C)C(=O)[C@H]3CC[C@H]12`, the activity, negative = inhibition was -1.55% [at 11.4 µM] (inactive).

On to `CCOC(=O)C1=C(c2ccccc2)N=c2s/c(=C\c3ccc(O)cc3)c(=O)n2C1c1cccs1` (centres undefined), for which the AC50 result was “inactive”. On the same count and under the same terms, the same measure for `CC(C)(Oc1ccc(CCNC(=O)c2ccc(Cl)cc2)cc1)C(=O)O`: “inactive”; for `COc1ccc(-c2csc(NC(=O)Cn3nc(C)cc3C)n2)cc1`: “inactive”. Same read-out and setting: the result for `CNc1nc(-c2ccccc2CN(C)C)nc2ccccc12` reads 3.98 µM (active); that for `CCOC(=O)N1CCC(NC(=O)C2CCN(S(=O)(=O)N3CCCC3)CC2)CC1`, “inactive”; that for `O=C(Cn1cnc2ccccc21)NC(c1ccccc1)c1ccccc1`, 7.08 µM (active). Still for that read-out and setting: the result for `C[C@@H]1C[C@H]2[C@H]3C[C@@H](F)C4=CC(=O)C=C[C@]4(C)[C@@]3(Cl)[C@@H](O)C[C@@]2(C)[C@@H]1C(=O)COC(=O)C(C)(C)C` reads “inactive”; that for `CC1=C(C#N)C(NC(=O)C2CCCCC2)(C(F)(F)F)C(=O)N1` (centres undefined), “inactive”. Regarding `CCOC(=O)c1cnc2ccc(C)cc2c1Sc1ccccc1C(=O)OC`, the AC50 entry is “inactive”. On the same count and under the same terms, the result for `Oc1c([C@H](Nc2ccccn2)c2ccccc2)ccc2cccnc12` reads 0.316 µM (active); that for `Nc1ncnc(N(c2ccccc2)C2CCCCC2)c1[N+](=O)[O-]`, “inactive”; that for `CC(C)Oc1ccc2c(=O)c3cc(C(=O)O)ccc3oc2c1`, “inactive”. Same read-out and setting: the same measure for `O=c1c(-c2cccs2)nc2cnc(Oc3cccc(Cl)c3)nc2n1C[C@H]1CCCO1`: “inactive”. Still for that read-out and setting: the result for `CC(=O)OCC1=C(C(=O)O)N2C(=O)[C@@H](NC(=O)CSc3ccncc3)[C@@H]2SC1` reads “inactive”; that for `CCOC(=O)C1CCCN(C(=O)/C=C/c2cccc([N+](=O)[O-])c2)C1` (centres undefined), “inactive”; that for `COC(=O)N1CC(=O)N(OC)C1c1ccc(Cl)cc1Cl` (centres undefined), “inactive”.

With `C/C(CCN1CCCCc2nc(C)c(C)cc21)=N\OC[C@@H](C)[C@H](OCc1ccccc1)C(C)C`, the activity, negative = inhibition was -1.58% [at 11.4 µM] (inactive).

For `COc1cc(C2C(C#N)=C(N)OC3=C2C(=O)CCC3)c([N+](=O)[O-])cc1OC` (centres undefined), the AC50 entry is “inactive”. Consider `CC1(C)NC(=O)N(c2ccc([N+](=O)[O-])c(C(F)(F)F)c2)C1=O`, for which the AC50 entry was “inactive”. Same read-out and setting: the result for `Cc1nc2ncnn2c(C)c1CCC(=O)NC(C)c1ccc2c(c1)OCCO2` (centres undefined) reads “inactive”; that for `CCn1c(SCc2cccc(C)c2)nnc1-c1ccc(C)cc1`, “inactive”. Regarding `CCOc1ccc2ccccc2c1C(=O)N[C@@H]1C(=O)N2[C@@H]1SC(C)(C)[C@@H]2C(=O)O`, the activity, negative = inhibition was 3.09% [at 25.6 µM] (inactive). Regarding `COc1ccc2oc(=O)c(C(=O)Oc3ccc(NC(C)=O)cc3)cc2c1`, the AC50 entry is “inactive”. On the same count and under the same terms, the result for `COc1ccc(Cc2nnc(NC(=O)c3cccc([N+](=O)[O-])c3C)s2)cc1` reads “inactive”. The same measure, in the same setting: the same measure for `Cc1ccccc1Oc1ncnc2oc(-c3ccccc3)cc12`: “inactive”; for `COc1cccc(/C=N/Nc2nc(N3CCCC3)nc(N3CCCC3)n2)c1O`: “inactive”; for `CCN1CCC[C@@H]1CNC(=O)c1cc(S(N)(=O)=O)ccc1OC`: “inactive”. Still for that read-out and setting: the result for `CCOCC(=O)Nc1c(C(=O)Nc2ccccc2OC)oc2ccccc12` reads “inactive”. As to `N#CCCn1c(=O)c(-c2ccc(Cl)cc2)nc2cnc(N3CCOCC3)nc21`, the AC50 entry is “inactive”. The same measure, in the same setting: the result for `Cc1ccc(C)c(Cn2cnc3c(cnn3C(C)(C)C)c2=O)c1` reads “inactive”; that for `COc1ccc2nc(/N=C\N(C)C)sc2c1`, “inactive”. Still for that read-out and setting: the result for `COc1ccccc1-c1c(C(F)(F)F)oc2cc(OC(=O)c3cccc([N+](=O)[O-])c3C)ccc2c1=O` reads “inactive”; that for `COC(=O)[C@@]1(Cc2ccccc2)[C@@H]2C(=CC(=O)[C@H]2CC(=O)C(=O)N(C)C)CN1C(=O)c1ccccc1`, “inactive”. On the same count and under the same terms, the same measure for `Cn1c(C(F)(F)F)nc2c(=O)oc3ccccc3c21`: “inactive”.

Take `COc1ccc(C2N=C(N)N=C(N)N2c2ccccc2OC)cc1OC` (centres undefined): the AC50 was 7.08 µM (active). The same measure, in the same setting: the result for `COc1ccc(-n2ccnc2SCC(=O)Nc2ccccc2)cc1` reads 17.8 µM (active). Still for that read-out and setting: the result for `CCCCC1=NN2C(=N)CC(=O)N=C2S1` reads “inactive”; that for `COCCNc1nc(-c2ccccc2C(F)(F)F)nc2ccccc12`, “inactive”. On to `Cc1ccc(C(c2nnnn2C2CCCC2)N2CCN3CCCC3C2)cc1` (centres undefined), for which the AC50 is 0.447 µM (active). Turning to `O=C(Nc1ccccc1)/C(=C\c1ccc2c(c1)OCO2)NC(=O)c1ccco1`, the AC50 was 15.8 µM (active).

For `C=CCSc1nc(NC)c2sccc2n1`, the AC50 entry is “inactive”. As to `OCCNc1nc(NCCC2=CCCCC2)nc(N2CCOCC2)n1`, the AC50 is 7.08 µM (active). Still for that read-out and setting: the same measure for `O=C(Nc1ccccc1)N1CC2(CCN(C(=O)c3cnccn3)CC2)C1`: “inactive”; for `CN(C)CCN1C(=O)C(O)=C(C(=O)c2cc3ccccc3o2)C1c1cccc(Br)c1` (centres undefined): “inactive”; for `CCOc1ccc(C(C)=O)cc1N1C(=O)C2C3C=CC(O3)C2C1=O` (centres undefined): “inactive”. Still for that read-out and setting: the result for `O=C(NNC(=O)C1CCCCC1)c1cnccn1` reads “inactive”.

For `COc1cccc(Nc2ncc3nc(-c4cc(F)cc(F)c4)c(=O)n(CCC#N)c3n2)c1`, the AC50 entry is “inactive”. The same measure, in the same setting: the same measure for `CCOC(=O)C1=C(c2ccccc2)OC(N)=C(C#N)C1c1ccc(Cl)s1` (centres undefined): “inactive”.

`CCOC(=O)C1=C(CSc2nc(-c3ccccc3)ccc2C#N)OC(N)=C(C#N)C1c1ccc(OC)cc1` (centres undefined): the AC50 result is “inactive”. On the same count and under the same terms, the same measure for `O=C(NCCc1ccccc1)C(=O)NN=C1CCCC1`: “inactive”; for `COc1ccc(N2CC(C(=O)OCC(=O)c3cccc(OC)c3)CC2=O)cc1` (centres undefined): “inactive”; for `COc1cccc(Cn2c(=O)c(-c3cn(C)c4ccccc34)nc3cnc(N4CCOCC4)nc32)c1`: “inactive”. Consider `N#Cc1nc(-c2ccc(OCc3ccccc3)cc2)oc1NCCN1CCOCC1`, for which the AC50 result was “inactive”. As to `NC(=O)OCC(COC(N)=O)c1ccccc1`, the AC50 is 0.794 µM (active). Still for that read-out and setting: the same measure for `COc1ccc(Oc2ncc3ncc(=O)n(C)c3n2)cc1`: “inactive”. Same read-out and setting: the result for `O=C(CSc1ccccc1)Nc1ccc(NC(=O)c2ccco2)cc1` reads “inactive”. On to `Fc1ccc(Nc2nc(-c3ccoc3)nc3ccccc23)cc1`, for which the AC50 result is “inactive”.

For `O=C(O)c1ccccc1C(=O)Nc1ccc(S(=O)(=O)Nc2nccs2)cc1`, the activity, negative = inhibition was 6.16% [at 25.6 µM] (inactive). On to `CCOC(=O)c1nc(N)sc1C(=O)OCC`, for which the AC50 entry was “inactive”. Still for that read-out and setting: the result for `CCO/C([O-])=N/c1c[n+](N2CCOCC2)no1` reads “inactive”; that for `CCC(=O)O[C@@H]1[C@H](C)O[C@H](O[C@H]2[C@@H](N(C)C)[C@H](O)[C@@H](O[C@@H]3[C@@H](CC=O)C[C@@H](C)[C@@H](O)/C=C\C=C/C[C@@H](C)OC(=O)C[C@@H](OC(=O)CC)[C@H]3OC)O[C@H]2C)C[C@]1(C)O`, “inactive”. Same read-out and setting: the same measure for `Cc1ccc([N+](=O)[O-])cc1NC(=S)NC(=O)C(C)(C)C`: “inactive”; for `CCOc1cc(CNCCO)cc(Br)c1OCc1ccccc1Cl`: 4.47 µM (active). The same measure, in the same setting: the same measure for `Cc1ccccc1-c1ccc2ncnc(-n3ccnc3)c2c1`: 25.1 µM (active); for `COc1cccc(NC(=O)CSc2nc3ccccc3cc2Cc2ccccc2)c1`: “inactive”. For `O=C(CNC(=O)Cc1ccccc1)NCC(=O)OCc1ccccc1` (PhAc-Gly-Gly-OBn), the AC50 entry is “inactive”.

With `CCOC(=O)C(=CNc1cccc(C)c1C)C(=O)OCC`, the AC50 is 1.58 µM (active). For `CC(=O)N1CC(=O)N(OCc2ccccc2)C1c1ccc(Cl)cc1Cl` (centres undefined), the AC50 entry is “inactive”. Still for that read-out and setting: the same measure for `CCOC(=O)c1c2ccc(OCC(=O)N/N=C/c3ccc(Cl)cc3)cc2n2ccccc12`: “inactive”; for `COc1cccc([C@H]2Oc3ccc(OC)cc3/C(=N\O[C@@H]3O[C@H](COC(C)=O)[C@H](OC(C)=O)[C@H](OC(C)=O)[C@H]3OC(C)=O)[C@@H]2O)c1`: 3.16 µM (active). Still for that read-out and setting: the same measure for `CCCNc1nc(NCC)nc(OC)n1`: “inactive”. Still for that read-out and setting: the same measure for `COC(=O)[C@@]1(Cc2ccc(OC)cc2)[C@H]2c3cc(C(=O)N4CCCC4)n(Cc4ccc(Cl)c(C(F)(F)F)c4)c3C[C@H]2CN1C(=O)c1ccccc1`: “inactive”.

For the molecule `CC(C)Sc1cc(N2CCOCC2)nc(-c2ccc(Cl)cc2)n1`, the AC50 result was “inactive”. Same read-out and setting: the result for `O=C(Nc1ccccc1)[C@@]12C[C@@H]1/C(=N/O)c1ccccc1O2` reads “inactive”; that for `Cc1cc(C)c(C#N)c(OCC(=O)c2ccc(Br)cc2)n1`, “inactive”; that for `CC1=C(C(=O)Nc2ccccc2)C(c2ccco2)NC(=S)N1` (centres undefined), “inactive”. In the case of `N#CCCn1c(=O)c(-c2cc(F)cc(F)c2)nc2cnc(OCc3ccccc3)nc21`, the AC50 entry was “inactive”. Same read-out and setting: the same measure for `CN(Cc1ccco1)c1ncnc2ccc(-c3cccc(NS(C)(=O)=O)c3)cc12`: 20 µM (active); for `Cn1c(=O)c(-c2ccc(F)cc2)nc2cncnc21`: “inactive”. Still for that read-out and setting: the result for `CC(C)OC(=O)c1cc2ccccc2oc1=O` reads “inactive”; that for `COc1ncc2nc(-c3ccccc3)c(=O)n(C)c2n1`, “inactive”; that for `CC(=O)OC[C@H]1O[C@@H](O/N=C\[C@@H](C)[C@H](OCc2ccccc2)C(C)C)[C@H](OC(C)=O)[C@@H](OC(C)=O)[C@H]1OC(C)=O`, 3.98 µM (active).

For `C[N+](C)(C)c1ccc([C@H](N)C(=O)O)cc1`, the activity, negative = inhibition is 6.78% [at 11.4 µM] (inactive). Take `CC1=C[N+](=O)c2ccccc2[N+]1=O`: the activity, negative = inhibition was 22.3% [at 11.4 µM] (inactive).

For `COc1ccc(CNc2ccnc(-c3ccc4c(c3)OCO4)n2)c(OC)c1`, the AC50 was 10 µM (active).

Regarding `c1ccc(Oc2cc(-c3ccccc3)ncn2)cc1`, the AC50 result is “inactive”.

As a reminder, the AC50 is the concentration giving half of the maximal activity seen.
